# Screen size: about 290,000 compounds; about 2,300 (0.79%) were called active. Many of the other results were omitted from the sample, so actives are more common in it than they were. Unmarked numbers belong to inactive results. Cut-off read from the data, not from the text of the source: active = inhibition above about 22%; inactive = the rest.
# Assay: cytotoxicity in IEC-6 intestinal epithelial cells, primary screen, cytotoxicity control for KLF5 inhibitor project, cell-based, luminescence (AID 1825);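 note: 0% = plate median of test compound wells and 100% = cytotoxic reference compound wells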
# Conditions: IEC-6 cytotoxicity, luminescence viability; at 5 µM; active compounds read high
row,Compound,inhibition
1,COc1cccc(OC)c1C(=O)Nc1c(C(=O)N2CCN(c3ccccn3)CC2)oc2ccccc12,0%
2,C=CCOC(=O)C1=C(C)NC(SCC(=O)OCC)=C(C#N)C1c1ccc(C)cc1 (stereo not drawn),0.1%
3,Cn1cccc1/C=N/NC(=O)c1ccc(OC(F)(F)C(F)F)cc1,2.6%
4,COc1ccc(Nc2oc(-c3ccccc3Cl)nc2C#N)cc1,26.1% (active)
5,CCOC(=O)c1c(C)[nH]c(C)c1S(=O)(=O)N(C)CC(=O)Nc1ccccc1C,-0.8%
6,Cc1cccc(OCc2ccc(C(=O)Nc3ccc(F)cc3)cc2)c1,0.7%
7,O=C1C(=O)N(CC2COc3ccccc3O2)c2ccccc21 (stereo not drawn),65.8% (active)
8,Cc1ccc(S(=O)(=O)N(C)C2(C)CCS(=O)(=O)C2)cc1 (stereo not drawn),-8.7%
9,Cc1cc(N/N=C\c2ccc(Br)cc2)nc(-n2nc(C)cc2C)n1,-0.5%
10,CC1CCCCN1S(=O)(=O)c1ccc(C(=O)Nc2nnc(-c3cccs3)o2)cc1 (stereo not drawn),29.2% (active)
11,O=C(CN1C(=O)C2C3C=CC(C3)C2C1=O)NCC1COc2ccccc2O1 (stereo not drawn),-0.7%
12,CNC[C@H](CC1CCCCC1)NC[C@H](NCCC1CCCC1)[C@H](C)O,36.1% (active)
13,COc1cc2c(cc1OC)C(c1ccncc1)CC(=O)N2 (stereo not drawn),1%
14,Cc1cc(C(=O)NC2CC(C)(C)Cc3c2cnn3-c2ccccc2)n[nH]1 (stereo not drawn),7.1%
15,CN1CCC(CN)(N2CCN(c3ccccc3)CC2)CC1,-4.9%
16,O=C(c1cc2ccccc2s1)N1CCN(c2ccccn2)CC1,3.8%
17,COc1ccccc1NC(=O)c1ccc(N2CC3CC(C2)c2cccc(=O)n2C3)c(NC(=O)c2cccnc2)c1 (stereo not drawn),2.1%
18,O=C(Cc1ccc(-c2ccccc2)cc1)NC(c1ccccc1)c1ccccc1,-1.8%
19,Cc1nn(C(C)C(=O)NCCC2=CCCCC2)c(=O)c2nn(-c3ccccc3)c(C)c12 (stereo not drawn),-2.9%
20,COc1ccc(Nc2cc(C)nc(-n3nc(C)cc3C)n2)cc1,84.8% (active)
21,CC1CCCN(S(=O)(=O)c2ccc(-c3ccc(=O)[nH]n3)o2)C1 (stereo not drawn),2.6%
22,CCOC(=O)c1cnc(-n2nc(C)cc2C)nc1Nc1cccc(C(C)=O)c1,1.3%
23,COc1ccc(Nc2ncc(C(=O)N3CCN(c4ccccc4OC)CC3)c3ccccc23)cc1,11.7%

row,Compound,inhibition
1,Cc1[nH]c(C)c(S(=O)(=O)N2CCN(c3cccc(C(F)(F)F)c3)CC2)c1C(=O)N1CCCC1,-1.3%
2,Cc1cc2c(cc1S(=O)(=O)CCC(=O)NCc1ccccc1)OCC(=O)N2,11%
3,COc1ccc(C(=O)NN(C)c2nc(-c3ccccc3)cc(C)c2S(C)(=O)=O)cc1,1%
4,Cc1cccc(N(C(=O)Cn2nnc(-c3ccc(C)o3)n2)C(C(=O)NC2CCCC2)c2ccncc2)c1 (stereo not drawn),-3.9%
5,Cn1c(=O)c2c(nc(NCCc3ccccc3)n2Cc2ccccc2)n(C)c1=O,-1.8%
6,COc1ccc(NC(=O)c2cccc(NC(=O)c3ccco3)c2)c(OC)c1,4.3%
7,O=C(NCCCn1ccnc1)c1cc(Br)c(Br)s1,-4.3%
8,Cc1cccc(NC(=S)NC(=O)c2ccc(Br)o2)c1,1.6%
9,COc1cc(OC)nc(S(C)(=O)=O)n1,6.6%
10,O=S(=O)(c1ccc(Br)cc1)n1ccc2ccccc21,3.2%
11,Nc1nonc1-n1nnc(C(=O)N/N=C\c2ccncc2)c1CN1CCCCC1,-0.8%
12,COc1ccc(CCNC(=O)c2ccccc2OCc2ccccc2)cc1,-0.9%
13,CCCCCCn1c(CN2CCCCC2)nc2c1c(=O)n(C)c(=O)n2C,-2.7%
14,CCc1ccc2[nH]c(=O)c(Cc3ccccc3)c(O)c2c1,-0.4%
15,COCCNC(=O)C(c1ccc(C)cc1)N(C(=O)CCC(=O)Nc1ccccn1)c1cccc(C)c1 (stereo not drawn),7%
16,O=C(c1cc(COc2ccc(F)c(F)c2)on1)N1CCOCC1,0.8%
17,COc1ccccc1NC(=O)C1=C(C)NC(=O)NC1c1ccc(C)s1 (stereo not drawn),-4.5%
18,NC(=O)c1oc2ccccc2c1NC(=O)CS(=O)(=O)c1ccccc1,6.1%
19,COc1ccc(Oc2c(Cl)cnn(-c3ccccc3)c2=O)cc1,1.3%
20,CC(=O)NC1=NN(C(C)=O)C(C)(c2ccc(Cl)s2)S1 (stereo not drawn),23.7% (active)
21,S=C(c1ccc(-c2ccccc2)o1)N1CCCCC1,1.6%
22,Cc1cccc2c1N(CC(=O)OC(C)C)C(=O)C2=O,2.7%
23,CCOc1ccc2nc(Nc3nc4ccc(NC(C)=O)cc4s3)sc2c1,-2.2%

row,Compound,inhibition
1,CCCC(=O)Nc1nc2ccc(NC(=O)c3cccnc3)cc2s1,30.2% (active)
2,CCC(=O)Nc1ccc(C(=O)NNC(=O)c2ccc(Cl)cc2)cc1,2.4%
3,Cc1ccc(Oc2nc(-c3ccccn3)nc3ccccc23)cc1,8.9%
4,COc1cc(N=Cc2c(O)c3ccccc3oc2=O)c(OC)cc1Cl,2.7%
5,Cc1ccc(OCC(=O)Nc2ccc(N3CCN(C(=O)c4ccco4)CC3)cc2)c(C)c1,-14.8%
6,CCOc1cc(C(=O)N2CCc3cc(OC)c(OC)cc3C2)ccc1OC(F)F,90% (active)
7,O=C(CNC(=O)c1ccc(Br)o1)Nc1ccccc1,-1.9%
8,CCN(Cc1nc2ccccc2c(=O)[nH]1)Cc1cc(=O)oc2cc(C)c(C)cc12,2%
9,Cc1onc(C(=O)NCc2ccc(F)cc2)c1[N+](=O)[O-],-2.3%
10,COc1ccccc1NC(=O)CN(c1ccccc1OC)S(=O)(=O)c1ccccc1,-4.1%
11,CCOC(=O)c1[nH]c2c(c1-c1ccccc1)C(=O)CC(c1ccc(Cl)cc1)C2 (stereo not drawn),2%
12,COc1cc2c(cc1O)[C@H](Cc1ccc(Oc3cc(C[C@@H]4NCCc5cc(OC)c(O)cc54)ccc3O)cc1)NCC2,1.5%
13,Cc1cccc(/C=N/NC(=O)CNc2cccc3ccccc23)n1,37.6% (active)
14,CC(=O)Nc1ccc(Nc2c3ccccc3nc3ccccc23)cc1,95.3% (active)
15,Cc1ccc2cc(C)c(N3CCN(c4ccc(F)cc4)CC3)nc2c1,-5.5%
16,CCCOC(=O)c1[nH]c2c(c1C)C(=O)CC(c1cccs1)C2 (stereo not drawn),81.1% (active)
17,O=c1c2c(-c3ccccc3)ccnc2[nH]n1-c1ccccc1,-0.7%
18,Cc1ccc(/C=C2\CCn3c2nc2cc(C(=O)O)ccc2c3=O)c(C)c1,1.8%
19,CCCC(=O)Nc1nc2ccc(NC(=O)c3c(F)c(F)c(OC)c(F)c3F)cc2s1,76.8% (active)
20,COc1ccccc1Oc1ccc(N2CC(C(=O)OCC(=O)c3ccc(F)cc3)CC2=O)cc1 (stereo not drawn),-7.2%
21,CCCc1nc(NCc2ccc3c(c2)OCO3)c2nnn(Cc3ccccc3Cl)c2n1,0.3%
22,NS(=O)(=O)c1cccnc1Nc1cccc(Cl)c1,-0.6%
23,COc1ccc(NC(=O)c2cccc3c2C(=O)N(CC2CCCO2)C3)cc1OC (stereo not drawn),-0.8%

row,Compound,inhibition
1,CCc1ccccc1NC(=S)Nc1cc(OC)c(NC(=O)C(C)C)cc1OC,-1.1%
2,Cc1ccc(-n2ncc3c2CCCC3NC(=O)c2cnccn2)cc1C (stereo not drawn),3.7%
3,CCn1cc(/C=C(\NC(=O)c2cc(OC)c(OC)c(OC)c2)C(=O)N2CCN(C)CC2)c2ccccc21,6.9%
4,O=C(c1ccccc1F)N(Cc1ccccc1)Cc1ccccc1,-1.4%
5,COc1ccc(C(=O)Nc2cc(C)c(NC(=O)c3ccccc3OC)cn2)cc1,-2.8%
6,Cc1ccc(N2C(=O)C(Cc3ccccc3)NC2=S)cc1 (stereo not drawn),24.6% (active)
7,CCOC(=O)c1c(C)[nH]c2c1-c1ccccc1C(=O)C2=O,43.3% (active)
8,COC(=O)c1ccc(S(=O)(=O)N2CCc3ccccc3C2)cc1,1.8%
9,CN(c1ccccc1)S(=O)(=O)c1ccc(Cl)c(C(=O)OCC(=O)NCc2ccco2)c1,-4.1%
10,COc1ccc(/C=C/C(=O)Nc2ccc(C34CC5CC(CC(O)(C5)C3)C4)cc2)cc1OC,18.5%
11,CN(C(=O)CN1C(=O)S/C(=C\c2ccccc2F)C1=O)C1CCS(=O)(=O)C1 (stereo not drawn),-4.8%
12,COc1ccc(-c2ccc(CCC(=O)O)n2NC(=O)c2ccc(C(C)(C)C)cc2)cc1,-6.8%
13,CCCCCCn1cc(C(=O)O)c(=O)c2cc(F)c(N3CCCCC3)cc21,2.5%
14,COc1ccc(-c2nc3n(c(=O)c2C#N)CCS3)c(OC)c1,1.6%
15,COC(=O)c1ccc(NC(=O)CSc2nncn2-c2cccnc2)cc1,0.4%
16,N#CC(C(=O)c1ccc(S(=O)(=O)N2CCCCCC2)cc1)c1nc2ccccc2[nH]1 (stereo not drawn),3%
17,C[C@@H](NC(=O)[C@@H]1Cc2ccccc2CN1)C(=O)NC1CCCC1,0.2%
18,COc1ccc2[nH]cc(/C=C(/C#N)S(=O)(=O)c3ccccc3)c2c1,-0.2%
19,CC(C)(C)n1nnnc1C(c1ccccc1F)N1CCN(C(=O)c2ccco2)CC1 (stereo not drawn),-4.7%
20,CC(=O)NC1=NN(C(C)=O)C(C)(CCS(=O)(=O)c2ccc(Cl)c(Cl)c2)S1 (stereo not drawn),-1%
21,O=C1NC(Nc2nc3ccccc3s2)(C(F)(F)F)C(=O)N1C1CCCCC1 (stereo not drawn),28.2% (active)
22,COc1ccccc1CNC(=O)C1CCN(S(=O)(=O)c2ccc3c(c2)CC(C)N3C(=O)C2CC2)CC1 (stereo not drawn),3.9%
23,COc1ccc(CNC(=O)C(C)n2nc(C)c3c(C)n(-c4ccccc4)nc3c2=O)c(OC)c1 (stereo not drawn),0.3%

row,Compound,inhibition
1,CCC(C)(C)NC(=O)/C=C/c1cc(OC)c(OC)c(S(=O)(=O)N2CCc3ccccc32)c1,-0.4%
2,CCCCNC(=O)CCn1nc(-c2ccc(Cl)cc2)ccc1=O,-2.4%
3,Cc1cc(C)c(S(=O)(=O)c2cc(F)ccc2C)c(=O)[nH]1,-1.4%
4,Cc1cc(C(=O)OCC(=O)NCc2ccco2)c(C)n1-c1ccccc1,33.2% (active)
5,CCCOc1ccccc1C1CC(=O)Nc2cc3c(cc21)OCO3 (stereo not drawn),77.5% (active)
6,CC(C)CC(=O)N1CCN(Cc2ccccc2Br)CC1,1.6%
7,CC1(C)CC(N2CCN(C(c3ccccc3)c3ccccc3)CC2)=CC(=[N+]2CCCCC2)C1,30.6% (active)
8,COc1ccc(C(=O)c2c(C)c(CCC#N)n3ccccc23)c(OC)c1,-1.3%
9,COC(=O)C(C)Sc1nc2c(c(=O)n(C)c(=O)n2C)n1Cc1cccc(C)c1 (stereo not drawn),-2.6%
10,COc1cccc2sc(N(CCCN(C)C)C(=O)C(c3ccccc3)c3ccccc3)nc12,3.5%
11,CCOC(=O)CSC1=C(C#N)C(c2sccc2C)CC(=O)N1 (stereo not drawn),81.1% (active)
12,C[N+](C)(C)CCNC(=O)c1cc[n+](Cc2ccccc2)c(/C=N/O)c1,-6.3%
13,Cn1nccc1C(=O)NC1CCCc2c1cnn2-c1ccccc1F (stereo not drawn),25.7% (active)
14,O=C(COC(=O)c1cccs1)Nc1ccccc1Cl,-3.8%
15,O=[N+]([O-])c1cccc(Nc2c3ccccc3nc3ccccc23)c1,-0.9%
16,CCSc1ncc(Cl)c(C(=O)Nc2cc(C)ccc2C)n1,5.4%
17,COc1ccc(-c2cc(C(F)(F)F)nc(S(C)(=O)=O)n2)cc1OC,26.4% (active)
18,Cc1cccc(CNS(=O)(=O)c2ccc(-c3cnc(C4CC4)o3)cc2)c1,4.4%
19,CCC(Cc1ccccc1)NS(=O)(=O)c1ccc2c(c1)NC(=O)CS2 (stereo not drawn),2.9%
20,Cc1cccc(N2C(=O)N3[C@H](c4ccc(F)cc4)[C@@H]4C(=O)N(C5CCCCC5)C(=O)[C@@H]4[C@]3(Cc3ccccc3)C2=O)c1,-6%
21,Cc1ccccc1NC(=O)CSc1nc2ccc(Nc3nc(N4CCOCC4)nc(N4CCOCC4)n3)cc2s1,3.9%

# — PubChem BioAssay AID1825 (The Scripps Research Institute Molecular Screening Center, 2009)
